Holding throughout (assay): HT-SELEX; high values mean tight binding
What all share (settings): protein: recombinant; vector His6-GST; dsDNA, one strand shown

Assay [1] has as its target T1, SALL4 ZFC4 WT (HT-SELEX) (Mus musculus, UniProt Q8BX22 870-940).
T1 sequence: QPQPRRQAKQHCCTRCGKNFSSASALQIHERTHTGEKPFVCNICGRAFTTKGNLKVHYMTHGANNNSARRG
The method in brief:
(§1)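 Binding signal is defined as the fold change of each canonical k-mer's read fraction versus the initial random library. Selections used 1 µg of purified recombinant mouse SALL4 zinc finger cluster 4 (residues 870–940) with library DNA (1.5 µg first cycle, 200 ng later) in 100 µl of 10 mM Tris–HCl pH 7.5, 50 mM NaCl, poly(dI-dC) and DTT, for 10 min at room temperature, followed by Ni2+ bead capture, washing and PCR. Up to 6 such cycles were run in triplicate before MiSeq sequencing and 6-mer scanning.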

The target in assay [2] is T2, SALL4 ZFC4 R900W (HT-SELEX) (Mus musculus, UniProt Q8BX22 870-940, R900W).
T2 sequence: T1 sequence with R31W
The method in brief:
as §1

Assay [3] has as its target T3, SALL4 ZFC4 G921D (HT-SELEX) (Mus musculus, UniProt Q8BX22 870-940, G921D).
T3 sequence: T1 sequence with G52D
The method in brief:
as §1

Substitutions are numbered along the chain they refer to.

Take TACTCA: the results for the binding signal in assay [1], in assay [2] and in assay [3] were 1.43 ± 0.0381 fold-change vs cycle 0, 1.5 ± 0.0664 fold-change vs cycle 0 and 1.42 ± 0.0998 fold-change vs cycle 0, respectively.

For the sequence CCAAAA, the binding signal was 0.9105 ± 0.0059 fold-change vs cycle 0 in assay [1], 0.953 ± 0.0119 fold-change vs cycle 0 in assay [2] and 0.997 ± 0.0429 fold-change vs cycle 0 in assay [3].

Regarding AGAACC, the binding signal was 0.8 ± 0.0457 fold-change vs cycle 0 in assay [1], 0.93 ± 0.0272 fold-change vs cycle 0 in assay [2] and 0.981 ± 0.014 fold-change vs cycle 0 in assay [3].

Turning to GAAGTC, the binding signal in assay [1] came to 0.797 ± 0.0523 fold-change vs cycle 0; in assay [2], 0.906 ± 0.0176 fold-change vs cycle 0; in assay [3] it was 0.953 ± 0.00992 fold-change vs cycle 0.

Take AATTAT: the values for the binding signal in assay [1], in assay [2] and in assay [3] were 4.89 ± 0.536 fold-change vs cycle 0, 2.6 ± 0.249 fold-change vs cycle 0 and 2.25 ± 0.303 fold-change vs cycle 0, respectively.

As for TACATA, the binding signal in assay [1] was found to be 2.44 ± 0.175 fold-change vs cycle 0; in assay [2], 2.02 ± 0.121 fold-change vs cycle 0; in assay [3], 1.78 ± 0.178 fold-change vs cycle 0.
